This note sets out measurements from the OligoGym collection.
Note: reference of the scale not given here.

In one test the target is GPKOW. Kind of test: pooled miR-30 sensor sort-seq; sequence = guide strand. The following applies: shRNA.
Sequence TAGGACATCTTCAATTATCATC displayed a sensor-assay potency score (higher = more potent) of -1.06.
Still for that read-out and setting: the result for TTCTCTTGCTCCTCATCTGGTC reads -0.383; that for TAAATTTTGGTAAATATTGGGT, -0.472; that for TACATGTTGTCCACAAACCGCA, -0.382.
Same read-out and setting: as for TTCAATTATCATCTTGGTGTTG, the figure is -0.529; as for TTCTCTTGGCAGTTGCACCAAA, -0.529; as for TCTTCAATTATCATCTTGGTGT, -0.0614.
On the same count and under the same terms, the result for TCACTAACAGTCACCACCCGGC reads -0.433.
Consider TTCACTACTTGATTGAAGGTGC, for which the sensor-assay potency score (higher = more potent) came to 0.973.
The sequence TCAATTATCATCTTGGTGTTGT had a sensor-assay potency score (higher = more potent) of 0.378.
Same read-out and setting: the result for TACAGAACTGGTACCAGCCTGG reads -0.224; that for TTCTTGTCAAACTCCTGCTGGG, -0.621.

The target in another test is GPR109B. The description is as above. To be noted: shRNA.
For the sequence AAACATGAAGAGCACCAGCCGG, the sensor-assay potency score (higher = more potent) was -1.47.
ATTCTGGATCAGCAACTTCTTC displayed a sensor-assay potency score (higher = more potent) of -1.51.
Same read-out and setting: as for TCACCTGTTATCTTCCTCTGGA, the figure is -0.218.
Take ATAGTAGTCCATCACGAACGGC: the sensor-assay potency score (higher = more potent) is -1.03.
In the case of TAGAAAGTCAGCTACTGCCAGG, the sensor-assay potency score (higher = more potent) is -1.14.
For TTGGAATGGTTATTTGAGGTTG, the sensor-assay potency score (higher = more potent) was -0.497.
For the sequence TGGCAATGAAGTCATCTCGGAA, the sensor-assay potency score (higher = more potent) is -1.54.
Same read-out and setting: the result for TAGGCCAACAGTGATGCCCCAC reads -0.395.
Same read-out and setting: as for AACATGAAGAGCACCAGCCGGC, the figure is -0.505; as for TAGTAGTCCATCACGAACGGCA, -0.532; as for TGCAGTGCCATTCTGGATCAGC, -0.994.
The same measure, in the same setting: the result for TTGGCAATGAAGTCATCTCGGA reads -0.164.

The next test concerns the target GPR123. The test is described as above. To be noted: shRNA.
With TGTGTGCGCAGCTCGTACCTGC, the sensor-assay potency score (higher = more potent) is -0.983.
Same read-out and setting: the result for TTCTGCAGCACGGAGGCGCCGG reads -0.928; that for TCGCAGTGCATCTTGGCGCAGC, -1.13.
Still for that read-out and setting: the result for TCGTTCTGCAGCACGGAGGCGC reads -0.763.
Same read-out and setting: the result for TTCTTGGTCACCTGCTTGTAGA reads -1.61; that for AACAGGAACAGCGTGAAGGCGG, -0.39.
As to TAATTCCTGATGTTCGTGGCAG, the sensor-assay potency score (higher = more potent) is -0.373.
Same read-out and setting: the result for TGCATCTTGGCGCAGCACGGGG reads -1.59.
As to TGTAGAATAGTGCAGCACGATG, the sensor-assay potency score (higher = more potent) was -1.66.
The same measure, in the same setting: as for TTCTAGCAATTTACCCTTGGGC, the figure is -1.05.
In the case of TTTTCCAGGGTCCCGTTCGGAT, the sensor-assay potency score (higher = more potent) is -1.35.
On the same count and under the same terms, the result for TAGCAATTTACCCTTGGGCAGC reads -1.23.

A further test has as its target GPR137. The test is described as above. The following applies: shRNA.
ATGACGAACAGGGAGTCGCTCA registered a sensor-assay potency score (higher = more potent) of -1.35.
The same measure, in the same setting: the result for TTGGCCTCCAGGTAGATGCTAG reads -0.691; that for TCATTCACCAGGTCCGCCTGGT, 0.279.
